Screens (PubChem BioAssay)
A selection: hits, their analogues and other compounds. The true share with any hit is near 9.5%.
Pf growth 48h: P. falciparum growth inhibition at 48 hours (one generation); P. falciparum luciferase growth in erythrocytes, 48 h; Potency, µM (titrated, usually from 28.7 µM), for the others: at the highest dose activity change, negative = inhibition, most hits filed as inhibitors; 310,000 tested, 5.9% active; also: % is scaled to controls: 0 for no effect and ±100 for the full control effect
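A one-generation exposure of luciferase-tagged malaria parasites in RPMI 1640/Albumax erythrocyte culture, 37 C and 5% CO2. Inhibition is inferred from decreased luminescence after adding detection reagent.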
NS1 function inh: blocks influenza NS1 protein function | Potency, µM (series often up to 46.1 µM), for inactives: at the top dose activity, positive = more growth | 270,000 tested, 0.4% active; calls by dose curve; also: actives are rising curves; nearly all actives have a fitted effect of over 50% in size
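In this qHTS, NS1 from influenza A is expressed in budding yeast, where it slows growth. Cells are switched from glucose to 2% galactose medium (pH 6.0, -URA), treated with compound, and growth recovery is read at OD600.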
RE007 growth inh: less growth of the S. pombe RE007 Vpr strain. S. pombe RE007 Vpr strain, BacTiter-Glo ATP luminescence, 24 h. Potency, µM (top dose mostly 92.2 µM), for inactives: at the top dose activity change, negative = less growth, hits mostly inhibitors. 360,000 tested, 0.21% active. AID 651644; active = well fitted falling curve with a large enough effect; inconclusive = small, poorly fitted or top-dose-only effect; inactive = no such curve, though single readings can be large or run the other way; also: % is scaled to controls: 0 for no effect and ±100 for the full control effect; nearly all actives have a fitted effect of over 50% in size
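Fission yeast strain RE007, carrying one chromosomally integrated HIV-1 vpr copy, was seeded at OD 0.01 in PMG+AL medium with 23 nL pinned compound. After 24 h at 30 °C and 99% humidity, viability was read by BacTiter-Glo luminescence.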
Pf growth 96h: P. falciparum growth inhibition at 96 hour, primary screen for plastid delayed-death inhibitors. 320,000 tested, 6.9% active. AID 504834. Potency, µM (series often up to 28.7 µM), for the others: at the top dose activity change, negative = inhibition, hits mostly inhibitors. P. falciparum luciferase reporter growth, 96 h; also: % is scaled to controls: 0 for no effect and ±100 for the full control effect
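P. falciparum expressing integrated firefly luciferase grown in erythrocytes (2% hematocrit, 0.05% parasitemia final) with compounds for 96 hours at 37 C, 5% CO2. Growth inhibition read as loss of luminescence after adding luciferase detection reagent.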
SARS PLP yeast: inhibitors of SARS-CoV papain-like protease in yeast. S. cerevisiae expressing SARS-CoV PLpro, growth rescue. Potency, µM (highest dose often 32.9 µM), for inactives: at the highest dose activity, positive = growth rescue, most hits filed as activators. 330,000 tested, 0.19% active; calls by dose curve; also: 0% is about no effect; nearly all actives have a fitted effect of over 55% in size
Active calls of the source: *; ? = inconclusive; nt = not tested or not shown; [ ] = remark or other dose. Unless noted, calls follow the shape of the dose curve; as a rule, active = well fitted inhibition curve with a large enough effect; inconclusive = small, poorly fitted or top-dose-only effect, or another doubt; inactive = no such curve, though single readings can be large or run the other way. Potency is read from the fitted curve at half-maximal effect.

SMILES	Pf growth 48h	NS1 function inh	RE007 growth inh	Pf growth 96h	SARS PLP yeast
CC(C)N(C)c1ncnc2c1ncn2[C@H]1CN(CCc2ccccc2)C[C@@H](CO)O1	nt	nt	8%	nt	nt
OCC[C@@H]1C[C@H](O)[C@@H](O)[C@]2(CCCO2)O1	nt	nt	3%	nt	nt
CC1CCCN(CCCNC(=O)c2ccc3c(c2)N(Cc2ccccc2F)C(=O)c2ccccc2S3(=O)=O)C1 (stereo not given)	2.1µM*	-1%	-6%	?	12%
CC(=O)Nc1nc2ncc(C=O)nc2c(=O)[nH]1	nt	-6%	nt	nt	nt
CSC1=C(C#N)C(c2ccc(Cl)cc2)C2=C(CC(C)(C)CC2=O)N1 (stereo not given)	7.4µM*	4%	-6%	17%	1%
COc1ccc(OC)c(NC(=O)CCN2CCN(c3ccccc3OC)CC2)c1	?	7%	4%	?	3%
CCOc1ccc(-c2cc(C)[n+](CCN3CCOCC3)c(-c3ccc(OCC)cc3)c2)cc1	0.66µM*	4%	-5%	0.37µM*	0%
Cc1cc(C)c(C(=O)/C=C/c2cccc3ccccc23)c(=O)[nH]1	?	2%	12%	?	7%
CC1CCCN(c2ccc(C(=O)NCc3ccco3)cc2[N+](=O)[O-])C1 (stereo not given)	4.1µM*	-40%	21%	?	-42%
CCOC(=O)C(C)(C)N(Cc1ccccc1C)S(=O)(=O)c1ccc(Cl)c([N+](=O)[O-])c1	?	11%	46%	2.6µM*	-22%
Cc1ccc(O)c(-c2cc(C(F)(F)C(F)F)[nH]n2)c1	9.3µM*	-98%	2%	9.3µM*	-12%
CC(C)c1ccc(NC(=O)C2(C)Cc3c(-c4cccc(C(F)(F)F)c4)ccnc3O2)cc1 (stereo not given)	nt	nt	4%[18.4 µM]	nt	nt
COCCCn1c(SCC(=O)N2CCc3ccccc32)nnc1-c1ccco1	-6%	-6%	-2%	12µM*	0%
Cc1nc(CS(=O)(=O)c2ccc(Cl)cc2)cc(Sc2ccc(Cl)cc2)n1	3.3µM*	3%	1%	2.3µM*	-10%
CCC(C)c1ccc(NC(=O)c2c([N+](=O)[O-])cnn2CC)cc1 (stereo not given)	-47%	-47%	-8%	5.2µM*	-16%
Cn1cc(/C=C/c2cc[n+](C)cc2)c2cc(Cl)ccc21	0.66µM*	-5%	?	0.17µM*	-3%
Cn1c(=NC(=O)CCl)sc2ccccc21	?	-55%	?	5.2µM*	-7%
O=C(Cc1cccs1)N1CCN=C1SCc1cccc(F)c1	-7%	-3%	-4%	19%	0%
Cc1ccc(NC(=O)C2CCN(S(=O)(=O)c3ccc4c(c3)NC(=O)C(C)S4)CC2)cc1Cl (stereo not given)	13µM*	27%	14%	?	-1%
N#Cc1c(N2CCCCC2)nc(N2CCCCC2)c2c1CCN(Cc1ccccc1)C2	3.7µM*	-5%	-18%	98%	-1%
COCCN(C(=O)CSc1nc2ccccc2o1)c1c(N)n(Cc2ccccc2)c(=O)[nH]c1=O	?	nt	-5%	?	-3%
COc1ccc(Cc2n[nH]c(=S)o2)cc1	-8%	6%	-17%	?	12%
CS(=O)(=O)N1CCN(c2ccccc2NC(=O)c2ccc(-c3ccc(Cl)cc3Cl)o2)CC1	12µM*	?	-15%	nt	-4%
COc1ccc(OC)c(C2CC(c3ccc(NS(C)(=O)=O)cc3)=NN2C(=O)c2ccccc2)c1 (stereo not given)	?	nt	8%	?	1%
Cc1oc(-c2ccc(Cl)cc2)nc1CN1CCCC(C(=O)NCCCN2CCCC2=O)C1 (stereo not given)	nt	-4%	-3%	?	3%
SMILES	Pf growth 48h	NS1 function inh	RE007 growth inh	Pf growth 96h	SARS PLP yeast
Cc1cc(C)nc(SCCn2c(N3CC(C)OC(C)C3)nc3c2c(=O)n(C)c(=O)n3C)n1 (stereo not given)	-6%	nt	1%	20%	-6%
CC1(C)CC1C(=O)Nc1ccc([N+](=O)[O-])cc1Br (stereo not given)	19%	-15%	-6%	17%	7%
O=C(CCCn1c(SCC(=O)NCC2CCCO2)nc2ccccc2c1=O)NCc1ccccc1 (stereo not given)	nt	-9%	7%	9.3µM*	12%
O=C(Cc1ccc(F)cc1)N[C@@H]1c2ccccc2CC[C@H]1OCc1ccccc1	nt	nt	2%	nt	17%
CCCCn1c(N)c(N(CC(C)C)C(=O)COC(=O)C2(c3ccccc3)CC2)c(=O)[nH]c1=O	?	nt	-30%	?	8%
COCCn1c(SC(C(=O)Nc2cc(C)ccc2OC)c2ccccc2)nnc1-c1ccc(Cl)cc1 (stereo not given)	13µM*	?	-1%	9.3µM*	2%
O=C1C=CC(=O)N1	0%	nt	?	-5%	nt
O=C(Nc1ccnn1C1CCN(Cc2cccc(OCCO)c2)CC1)C1CC1	-1%	0%	-11%	?	6%
Cc1nc(C(=O)N2CCC(n3nccc3NC(=O)Nc3ccccc3Cl)CC2)cs1	-1%	3%	11%	2%	15%
COC(=O)C1=CCCCC(O)=C1C(=O)OC	nt	nt	-9%	nt	nt
C=CCOc1c(Br)cc(CNc2ccc(NC(=O)C(C)C)cc2)cc1OCC	-8%	10%	-9%	13µM*	5%
O=C(NC(=S)N1CCOCC1)c1cn(-c2ccccc2)nc1-c1ccc(F)cc1	?	nt	-24%	12µM*	-5%
COC[C@H](NS(=O)(=O)c1ccc(Br)cc1F)[C@@H](O)c1ccccc1	nt	nt	17%	nt	nt
CCCOC1CCCN(C(=O)CCc2nnc(-c3ccc4c(c3)OCO4)o2)C1 (stereo not given)	15%	-11%	0%	13µM*	2%
CN(C(=O)c1ccc(Cl)c([N+](=O)[O-])c1)C1(C)CCS(=O)(=O)C1 (stereo not given)	5%	nt	-3%	6%	-10%
COc1cccc(CNC(=O)CCS(=O)(=O)Cc2ccc(C)cc2)c1	12%	6%	-1%	8%	3%
O=C(O)Cn1c(-c2ccccc2)nc2ccccc21	31%	3%	-19%	-100%	-7%
Cc1cccc(N2CCN(C(=O)c3c(C)nn(Cc4ccccc4Cl)c3C)CC2)c1C	nt	6%	2%	7.4µM*	-25%
S=C(NCCOCCOCCNC(=S)Nc1ccccc1)Nc1ccccc1	6.6µM*	2%	-20%	-1%	-1%
Oc1ccccc1Nc1nc(NCC2CCCO2)c2ccccc2n1 (stereo not given)	2.3µM*	-10%	-8%	?	0%
CCNC(=O)c1ccc2c(c1)C1C3CCC(C3)C1C(c1ccccc1)N2 (stereo not given)	7.4µM*	-42%	1%	50%	-72%
Cc1nc(CCNC(=O)CC2C(=O)NCCN2CC(C)C)nc2c1CCC2 (stereo not given)	-9%	-2%	1%	?	7%
CC1CCN(CCNC(=O)c2ccc3c(=O)n(Cc4ccc(Cl)cc4)c(=S)[nH]c3c2)CC1	3.7µM*	12%	2%	-6%	0%
COC(=O)CN(c1cc(Cl)ccc1OC)S(=O)(=O)c1ccc(C)cc1	2.1µM*	-9%	1%	-14%	1%
